Compounds without any hit were thinned out: in the full panel of roughly 83,000, 20% have a hit.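 How to read the values: 0–100, growth inhibition (40 = 60% inhibited); 0, no net growth; -100 to 0, cell death (-40 = 40% of starting cells died; -100 = all dead).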 Calls of active or inactive are those of the source. The calls were made as follows: active = growth percent below 10; inactive = the rest.
Tested on: HOP-62 NSCLC
Test: NCI-60 one-dose screen, 48 h (100 = growth as untreated, 0 = no growth, -100 = all killed)
Settings: 10 µM unless noted

| SMILES | growth |
| --- | --- |
| CCCCCSB(SCCCCC)c1ccccc1 | 90% (inactive) |
| c1ccc(CNc2ccc3nc(CCC4CCCCC4)[nH]c3c2)cc1 | 80.1% (inactive) |
| S=c1ssnc1-c1cccs1 | 103% (inactive) |
| O=C(/C=C/c1ccc(Br)cc1)c1ccc(-n2cc(CN3CCN(c4cc5c(cc4F)c(=O)c(C(=O)O)cn5C4CC4)CC3)nn2)cc1 | 87.4% (inactive) |
| COc1ccc(Cc2cnc(NC(=O)c3sc4ccccc4c3Cl)s2)cc1 | 26.3% (inactive) |
| N#C/C(=C\c1ccc(Cl)cc1Cl)C(=O)Nc1ncc(Cc2ccc(Cl)c(Cl)c2)s1 | 82.9% (inactive) |
| N#Cc1c(-c2cccc([N+](=O)[O-])c2)cc(-c2ccc(Nc3nc(Nc4ccc(F)cc4)nc(Nc4ccc(F)cc4)n3)cc2)nc1N | 85.9% (inactive) |
| O=C(CCCCCCN1CC(=O)N2[C@@H](c3ccc(Cl)cc3)c3[nH]c4ccccc4c3C[C@H]2C1=O)NO | 66.4% (inactive) |
| CCCCCCCCn1ccc2cc(NC(=O)Cn3cc(CN4CCC(C)CC4)nn3)ccc21 | 72.4% (inactive) |
| CCCC(O)Cn1ncc(C(=O)OCC)c1NC(=O)NCc1cccc(F)c1 (stereo not given) | 100% (inactive) |
| COc1cc2c3c(c1O)-c1ccccc1[C@@H]1OC(=O)N(CC2)[C@H]31 | 104% (inactive) |
| C/C(=C(/c1ccc(Cl)cc1)c1ccc(OCCCN(C)C)cc1)c1ccc(Cl)cc1 | 115% (inactive) |
| Cc1cc(C(=O)Nc2cc(Nc3ncccc3-c3ncnc4nc[nH]c34)ccc2F)cc(C(F)(F)F)c1 | 38.5% (inactive) |
| CCOC(=O)NN1CC(O)=C(c2nc(-c3ccc(Br)cc3)cs2)C1=N | 106% (inactive) |
| O=C1C(Cl)=C(NCCN2CCOCC2)C(=O)c2ncccc21 | -63% (active) |
| O=C(Nc1ccc(F)cc1)Nc1ccccc1CNc1nc(Nc2ccc(OCCN3CCCC3)cc2)ncc1Cl | 51.3% (inactive) |
| C[C@H]1[C@H](C)CC[C@]2(C(=O)O)CC[C@]3(C)C(=CC[C@@H]4[C@@]5(C)C[C@@H](Cc6cn([C@@H]7O[C@H](CO)[C@@H](O)[C@H](O)[C@H]7O)nn6)[C@H](O)C(C)(C)[C@@H]5CC[C@]43C)[C@H]12 | 88.9% (inactive) |
| COC(=O)c1ccc2c(c1)c1c(C)c3ccncc3c(C)c1n2C | 24% (inactive) |
| COc1cc(C(=O)c2c(-c3ccccc3)oc3c(OC)cccc23)cc(OC)c1O | 31.8% (inactive) |
| C=C1C(=O)O[C@H]2[C@H]1CC/C(CNC(=O)c1cc3ccccc3[nH]1)=C\CC[C@@]1(C)O[C@@H]21 | 9.39% (active) |

| SMILES | growth |
| --- | --- |
| O=P(O)(O)OCC1OC(n2cnc3c(NCc4ccccc4)ncnc32)C(O)C1O (stereo not given) | 29.9% (inactive) |
| CCN(CC)CCCNCc1cc(-c2ccccc2)nc2cc(Cl)ccc12 | 78.1% (inactive) |
| COc1cc2nc(Nc3cccc(F)c3)nc(Nc3cc(C)[nH]n3)c2cc1OC | -53.2% [20 µM] (active) |
| CCC/C(=N\NC(N)=O)C(OC)OC | 109% (inactive) |
| O=C1c2cc3c(cc2-c2c1c1ccc(Cl)cc1c(=O)n2C[C@H](O)CO)OCO3 | -19.8% (active) |
| CCSC1=CC(=O)c2ccccc2C1=O | 76.8% (inactive) |
| COc1cc(-c2nc3occn3c2-c2ccnc(NCCCNS(=O)(=O)c3ccccc3)n2)ccc1F | 73.9% (inactive) |
| COC1=CC(c2ccc[nH]2)=N/C1=C\c1[nH]c(C)c(CC(=O)OCc2ccccc2)c1C | 1.96% (active) |
| O=C(CSc1nnc2sc(Nc3cccc(Cl)c3)nn12)c1ccc(F)cc1 | 97.7% (inactive) |
| COc1ccc(C2=Nc3c(N)ncnc3NC(c3cccc(Nc4ccnc5cc(C(F)(F)F)ccc45)c3)C2)cc1 (stereo not given) | 63.7% (inactive) |
| Nc1c(C(=O)Nc2cccc3ncccc23)sc2nc3c(cc12)C(=O)CCC3 | 39% (inactive) |
| C#CCn1cnc2c(Nc3cccc(NC(=O)CCl)c3)ncnc21 | 43.5% (inactive) |
| COc1cc2oc(-c3cccc(NC(=O)c4ccc5c(c4)OCO5)c3)cc(=O)c2c(OC)c1OC | 54.4% (inactive) |
| CCOC(=O)CSc1nc2sc3c(c2c(=O)n1-c1ccc([N+](=O)[O-])cc1)CCCCC3 | 47.7% (inactive) |
| Cn1cc(-c2nn3cc(-c4ccccc4)nc3s2)c2ccccc21 | 61.4% (inactive) |
| C=C1C(=O)O[C@H]2[C@H]1CC/C(COC(=O)NCCCCCCCCNC(=O)OC/C1=C/CC[C@@]3(C)O[C@H]3[C@H]3OC(=O)C(=C)[C@@H]3CC1)=C\CC[C@@]1(C)O[C@@H]21 | -38.2% (active) |
| Oc1c(I)cc(-c2nc3ccccc3s2)cc1CN(Cc1ccccn1)Cc1ccccn1 | 15.7% (inactive) |
| Cc1ncc(C(=O)Nc2ccc(CN3CCN(C)CC3)c(C(F)(F)F)c2)cc1C#Cc1cnc(N)c2ccncc12 | -54.8% (active) |
| O=C1/C(=C/c2ccc(C(F)(F)F)cc2)COc2ccc(O)c(O)c21 | -36.7% (active) |
| O=C1N[C@@H]2[C@@H](O)[C@@H](O)[C@H](O)C[C@H]2c2cc3c(c(O)c21)OCCO3 | -26.5% (active) |

From PubChem BioAssay (NCI)
